How the values were obtained:
Assay in all cases: PBM binding z-score (relative to random genomic background probes); higher = stronger binding; sequences stand for … in GC…GCGATTGACAGCGTAGAATGAAGG
[1] = tested on: RARb homodimer (NR concentration 270 nM)
In short: (§1)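 Probes were double-stranded and carried 34-nt variable regions with direct-repeat seeds, single-nucleotide variants, half-site ablations and random human genomic background sequences, printed on custom Agilent 4×180K protein-binding microarrays. Arrays were incubated 1 h with ligand-free nuclear receptor dimers in PBS pH 7.4, 2% milk, 0.02% Triton X-100, 1 mM DTT, 0.2 mg/mL BSA and 0.4 mg/ml salmon testes DNA. Antibodies against each partner (one per run) detected binding, and scanned fluorescence was regression-normalized. Binding z-scores use the random background probes as reference.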

[2] = tested on: RARg:RXRa (NR concentration 270 nM, RXRa partner concentration 90 nM)
In short: as §1

[3] = tested on: RARg homodimer (NR concentration 270 nM)
In short: as §1

[4] = tested on: RXRa DBDmut IVT, anti-RXR (DBD mutation: RXRa K156A/R161A, NR concentration 90 nM)
In short: as §1

[5] = tested on: RXRa homodimer (NR concentration 180 nM)
In short: as §1

[6] = tested on: THRa:RXRa (NR concentration 90 nM, RXRa partner concentration 90 nM)
In short: as §1

[7] = tested on: THRa homodimer (NR concentration 90 nM)
In short: as §1

[8] = tested on: VDR homodimer (NR concentration 270 nM)
In short: as §1

[9] = tested on: VDR:RXRa (NR concentration 270 nM, RXRa partner concentration 90 nM)
In short: as §1

Sequence | PBM binding z-score [1] | PBM binding z-score [2] | PBM binding z-score [3] | PBM binding z-score [4] | PBM binding z-score [5] | PBM binding z-score [6] | PBM binding z-score [7] | PBM binding z-score [8] | PBM binding z-score [9]
GATACAGGGTCAAGGCCAGCGTACGCGTATTGAT | 3.63 | 5.27 | 4.55 | 2.14 | 5.61 | 3.53 | 1.43 | 1.31 | 
TCTAGTAGATCAGCAGGTTAAGAAAGCTGGCCAA | -0.0798 | -0.00824 | -0.453 | 0.645 | 0.438 | 0.0763 | -1.15 | -0.213 | 0.524
AGAACGAGGGCAATGAGTTGATAACACGGGTGGC | 0.742 | 1.31 | 1.53 | 1.96 | 0.961 | 1.04 | -0.289 | 3.3 | 5.15
TAGCCTAGGTCATGGGGCAGTATACCACGCGAAC | 2.71 | 4.3 | 4.2 | 0.354 | 3.61 | 3.23 | 1.44 | 0.585 | 2.45
CCTTACCGGTCACTGACAGGTTATAGCATTTGGA | 2.7 | 3.19 | 3.15 | 0.586 | 1.2 | 1 | 0.662 | 0.617 | 0.869
TCTTGTAGATGAAAGGTTAAGAAAGCCGAAGCCT | 1.17 | 1.2 | 0.987 | 1.1 | 2.39 | 0.806 | -0.431 | -0.24 | 1.06
TCTTGTAGATCAAAAGGAGGTTAAGAAAGATCGA | 0.201 | 0.79 | 0.0979 | 0.622 | 1.17 | 1.09 | -0.613 | 0.16 | 
ACTCGTAGGACAAAGGTCAGAGCTACGCCAGTGA | 4.29 | 5.58 | 4.82 | 1.14 | 5.3 | 2.92 | 0.244 | 0.657 | 
